From PubChem
LmPK inhibitor – qHTS Assay for Inhibitors of Leishmania Mexicana Pyruvate Kinase (LmPK). Potency, µM (series often up to 57.5 µM), without a hit: at the highest dose activity change, negative = inhibition, usual class: inhibitors. purified LmPK, Kinase-Glo ATP luminescence, 1 h. AID 1721, 2009. Q27686. 290,000 tested, 0.37% active; further: potency means the concentration at half of the fitted maximal effect; on the % scale 0 is the no-effect control and ±100 the full control effect
Target sequence (Q27686 whole entry, looked up): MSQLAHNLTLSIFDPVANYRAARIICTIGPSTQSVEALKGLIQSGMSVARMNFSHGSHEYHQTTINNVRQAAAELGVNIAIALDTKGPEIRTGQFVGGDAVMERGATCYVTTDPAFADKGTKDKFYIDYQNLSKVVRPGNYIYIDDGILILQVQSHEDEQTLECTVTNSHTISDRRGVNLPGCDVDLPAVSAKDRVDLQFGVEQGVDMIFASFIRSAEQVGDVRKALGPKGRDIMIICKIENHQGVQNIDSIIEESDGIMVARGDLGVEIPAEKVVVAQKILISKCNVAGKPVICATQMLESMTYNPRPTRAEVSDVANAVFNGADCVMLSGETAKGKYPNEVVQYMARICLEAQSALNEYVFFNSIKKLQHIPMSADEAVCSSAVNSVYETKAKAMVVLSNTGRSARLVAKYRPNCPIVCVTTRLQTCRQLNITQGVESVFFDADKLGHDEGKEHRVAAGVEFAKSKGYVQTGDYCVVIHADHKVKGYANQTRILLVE
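Pyruvate kinase activity monitored as ATP production (luciferase luminescence). Conditions: 0.1 nM enzyme, 0.5 mM PEP, 0.1 mM ADP, 1 h, RT; normalized against uninhibited and no-enzyme wells.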
Pf growth 48h – Primary qHTS for delayed death inhibitors of the malarial parasite plastid, 48 hour incubation. 310,000 tested, 5.9% active. P. falciparum luciferase growth in erythrocytes, 48 h. Potency, µM (doses to about 28.7 µM), for the others: at the highest dose activity change, negative = inhibition, most hits filed as inhibitors; further: potency means the concentration at half of the fitted maximal effect; on the % scale 0 is the no-effect control and ±100 the full control effect
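First compound was added to culture medium, then infected red cells at 0.1% parasitemia and 2% hematocrit (final). After incubation at 37 C under 5% CO2, luciferase detection reagent was dispensed and light output recorded.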
Shiga toxin inh – A qHTS for Small Molecule Inhibitors of Shiga Toxin | 290,000 tested, 9.2% active | Vero cells, Shiga toxin protein synthesis inhibition reporter | inhibition, % at 38.7 µM | AID 2315, 2010; in the data active means inhibition mostly above about 28%, no sharp cut-off; inactive means mostly below about 43%; further: 0% is about no effect
Pf growth 96h – Primary qHTS for delayed death inhibitors of the malarial parasite plastid, 96 hour incubation; Potency, µM (highest dose often 28.7 µM), inactives show top-dose activity change, negative = inhibition, usual class: inhibitors; P. falciparum luciferase reporter growth, 96 h; AID 504834, 2011; 320,000 tested, 6.9% active; further: potency means the concentration at half of the fitted maximal effect; on the % scale 0 is the no-effect control and ±100 the full control effect
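Erythrocytes infected with luciferase-expressing P. falciparum were dispensed at 2% hematocrit and 0.05% parasitemia (final), then incubated with compounds 96 hours at 37 C in 5% CO2. Luminescence after detection reagent addition reported growth.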
CHX counter – Cycloheximide Counterscreen for Small Molecule Inhibitors of Shiga Toxin. cell reporter, cycloheximide protein synthesis inhibition counterscreen. max response, %. 300,000 tested, 12% active; in the data active means max response mostly above about 13%, no sharp cut-off; inactive means mostly below about 14%; further: read at 38.3 µM for the half of the compounds with a filed dose; 0% is about no effect
Starred values were filed as active, the others as inactive; ? = inconclusive; . = no result shown. Compounds with a hit are over-represented: about 22% of the library has one in this group of screens. Unless noted, the call rests on the fitted dose curve; in most records, active means well fitted inhibition curve with a large enough effect; inconclusive means small, poorly fitted or top-dose-only effect, or another doubt; inactive means no such curve, though single readings can be large or run the other way.

SMILES	LmPK inhibitor	Pf growth 48h	Shiga toxin inh	Pf growth 96h	CHX counter
N#CC1(Cc2ccc(Cl)cc2)c2ccccc2C=CN1C(=O)c1ccccc1 (configuration not stated)	1%	.	18	?	13
Cc1ccc(S(=O)(=O)N(C)/N=C2/C(=O)N(CC(=O)O)c3ccccc32)cc1	-4%	12%	-6	?	-3
Oc1ccccc1CNc1ccc(OC(F)(F)F)cc1	2%	?	55*	?	35*
O=C(NC1CCCC1)c1cc(-c2ccccc2Cl)on1	-2%	147%	107*	25%	43*
O=C(/C=C/Sc1ccccc1)c1ccccc1	?	.	182*	?	140*
NS(=O)(=O)c1ccc(CNC(=S)NCc2ccc(Cl)cc2)cc1	0%	-15%	-14	1%	-5
COc1ccccc1C(=O)Nc1nnc(-c2ccco2)s1	2%	166%	133*	.	42*
O=C(O)c1ccccc1CSc1nnc2c(n1)[nH]c1ccccc12	-23%	-5%	17	8%	-3
Cc1cccc(OC(=O)c2ccc3nccnc3c2)c1	-6%	-3%	-25	.	2
CNC(=S)N/N=C1\C(=O)c2cccc3cccc1c23	0%	0%	23	?	23*
O=C(/C=C/c1ccccc1Cl)NCCc1ccc(F)cc1	3%	4.7µM*	93*	?	24*
O=C(OCc1cc(=O)n2ccsc2n1)c1ccc(OC(F)F)cc1	.	46%	.	6%	.
COc1cccc(C(=O)N2CCN(Cc3ccc(OC)cc3OC)CC2)c1	2%	-10%	.	-11%	3
CC(=O)N1CCc2cc(S(=O)(=O)NCCC(=O)Nc3cc(C)cc(C)c3)ccc21	3%	?	-7	5.2µM*	0
CCOc1ccc(N/C=C/C(=O)c2ccc(C)cc2)c([N+](=O)[O-])c1	0%	138%	64*	-12%	42*
CC(=O)Nc1ccc2nc(C3CC3)n(Cc3ccc(Cl)cc3)c(=O)c2c1	11%	127%	49*	36%	23*
O=C(N/N=C/c1cccc(F)c1)c1ccc(Cl)cc1	-1%	98%	119*	60%	44*
COc1ccc(C(=O)N/N=C/C(=O)c2ccccc2)cc1	-14%	55%	49*	0%	43*
CCCNS(=O)(=O)c1ccc(NC(=O)Cc2cccs2)cc1	-2%	28%	21	44%	19*
CC(C)C[C@H](NC(=O)c1[nH]cnc1C(=O)Nc1ccc(Cl)cc1)C(=O)OC(C)(C)C	3%	13µM*	-4	13µM*	9
O=C(NCCc1cccc(Cl)c1)c1ccc(OC2CCN(Cc3ccccn3)CC2)cc1	-2%	1%	53*	?	51*
COCCn1c(SCC(=O)Nc2sccc2C(N)=O)nc2cc(Cl)ccc2c1=O	5%	?	-14	?	-4
CCc1ccc(CNc2ccc3c(c2)ncn3C)cc1	-6%	148%	73*	?	25*
CC(C)N1CCN(Cc2nc(-c3ccccc3)cs2)CC1CCO (configuration not stated)	5%	32%	24	4%	20*
Cn1c(C(=O)N2CCCC(C(=O)O)C2)cc2sccc21 (configuration not stated)	9%	.	-11	?	-6
SMILES	LmPK inhibitor	Pf growth 48h	Shiga toxin inh	Pf growth 96h	CHX counter
Oc1ccc(/C=N/Nc2ncc(Cl)cc2Cl)cc1	0%	11%	111*	?	50*
CCN(CC)c1ccc(N2C(=NC(=O)C3CC3)SC3CS(=O)(=O)CC32)cc1 (configuration not stated)	3%	26%	1	8%	-1
Cc1c(C(N)=O)sc2nc(-c3ccccc3)cn12	3%	98%	87*	10µM*	36*
CN(Cc1ccccc1)C(=O)c1ccc(NC(=O)Cc2cccc(NC(=O)C3CCN(C(=O)C4CCCC4)CC3)c2)cc1	.	?	.	5.9µM*	.
CCCN1CCC(=O)N([C@H](CO)c2ccccc2)CC1	-4%	30%	-4	-34%	-1
O=C(CSc1ccccc1)Nc1ccc2c(c1)OCO2	3%	169%	65*	-20%	47*
CC(=O)Nc1nc2ccccc2[nH]1	-1%	-3%	5	-11%	-3
Cc1ccccc1NC(=S)NCC(c1cccnc1)N(C)C (configuration not stated)	-4%	21%	-6	36%	-1
O=C(COc1ccc(S(=O)(=O)N2CCOCC2)cc1)Nc1ccc2c(c1)OCCO2	6%	?	-14	.	-1
C=Cc1ccc(C(=O)N2CCCC(Nc3ccc4c(c3)OCCO4)C2)cc1 (configuration not stated)	0%	?	15	-6%	12*
N/C(=N\OC(=O)CSc1ccccc1)c1ccncc1	1%	80%	79*	?	47*
CCn1c(SCC(=O)NC2CCCCC2)nnc1-c1ccccc1F	-6%	-15%	3	?	-6
COc1ccc(-c2[nH]nc3oc(=O)cc(C)c23)cc1	1%	-15%	-1	8.3µM*	10
O=C(O)C1CC(O)CN1c1nc(Cl)ccc1[N+](=O)[O-] (configuration not stated)	2%	2%	-6	16%	-2
COc1ccccc1Nc1nc(N)nc(CSC(=S)N2CCCCC2C)n1 (configuration not stated)	5%	?	43*	?	43*
CCN(C(=O)COC(=O)c1cc(C)n(-c2ccc(F)cc2)c1C)C1CCS(=O)(=O)C1 (configuration not stated)	6%	?	-7	-10%	4
CC(C)(C)S(=O)(=O)c1cnc(-c2ccccn2)nc1N	0%	8%	25	?	8
N/C(=N\OC(=O)c1ccco1)c1cccnc1	-10%	44%	109*	63%	34*
O=C(c1cccc(F)c1F)N1CCCc2ccccc21	1%	?	.	118%	6
Cc1ccc2nc(-c3cccc(Br)c3)cc(C(=O)NC3CC3)c2c1	0%	4.7µM*	-13	?	1
CCOC(=O)c1ccc(NC(=O)CCc2nc(-c3ccc(Cl)cc3)no2)cc1	1%	?	9	?	-2
Cc1ccccc1C(=O)Nc1ccc2c(c1)OCCO2	-10%	194%	20	?	18*
CC(C)(C)c1ccc(C(=O)c2c[nH]c(C(=O)NCCCN3CCOCC3)c2)cc1	2%	13µM*	-10	10µM*	-3
Cc1cc(C)nc(Nc2n[nH]c(-c3ccccc3C)n2)n1	-2%	70%	100*	?	42*
COc1ccc(/C(C)=N/Nc2ncc(Cl)cc2Cl)c(O)c1	-1%	?	33	?	8
